Experiments:
Test in all cases: PBM binding z-score (relative to random genomic background probes); higher = stronger binding; sequences stand for … in GC…GCGATTGACAGCGTAGAATGAAGG
[1] = tested on: FXR:RXRa (NR concentration 270 nM, RXRa partner concentration 90 nM)
Summary of the method: (§1)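 Custom Agilent 4×180K protein-binding microarrays carried double-stranded probes. Their 34-nt variable regions held direct-repeat seeds, single-nucleotide variants, half-site ablations and random human genomic background sequences. Arrays were incubated 1 h with ligand-free nuclear receptor dimers in PBS pH 7.4, 2% milk, 0.02% Triton X-100, 1 mM DTT, 0.2 mg/mL BSA and 0.4 mg/ml salmon testes DNA. Antibodies against each partner (one per run) detected binding, and scanned fluorescence was regression-normalized. Binding z-scores use random background probes as reference.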

[2] = tested on: LXRa:RXRa (NR concentration 270 nM, RXRa partner concentration 90 nM)
Summary of the method: as §1

[3] = tested on: LXRa homodimer (NR concentration 270 nM)
Summary of the method: as §1

[4] = tested on: LXRb:RXRa (NR concentration 270 nM, RXRa partner concentration 90 nM)
Summary of the method: as §1

[5] = tested on: LXRb homodimer (NR concentration 270 nM)
Summary of the method: as §1

[6] = tested on: PPARa:RXRa (NR concentration 270 nM, RXRa partner concentration 90 nM)
Summary of the method: as §1

[7] = tested on: PPARg:RXRa (NR concentration 180 nM, RXRa partner concentration 90 nM)
Summary of the method: as §1

[8] = tested on: PPARg:RXRa 270nM:90nM, anti-RXR (NR concentration 270 nM, RXRa partner concentration 90 nM)
Summary of the method: as §1

[9] = tested on: PPARg:RXRa 30nM:10nM, anti-RXR (NR concentration 30 nM, RXRa partner concentration 10 nM)
Summary of the method: as §1

[10] = tested on: PPARg:RXRa 90nM:30nM, anti-RXR (NR concentration 90 nM, RXRa partner concentration 30 nM)
Summary of the method: as §1

[11] = tested on: PPARg:RXRa DBDmut IVT, anti-RXR (DBD mutation: RXRa K156A/R161A, NR concentration 270 nM, RXRa partner concentration 90 nM)
Summary of the method: as §1

[12] = tested on: PPARg:RXRa IVT, anti-PPARg (NR concentration 270 nM, RXRa partner concentration 90 nM)
Summary of the method: as §1

[13] = tested on: PPARg DBDmut:RXRa IVT, anti-PPARg (DBD mutation: PPARg1 K132A/R137A, NR concentration 270 nM, RXRa partner concentration 90 nM)
Summary of the method: as §1

[14] = tested on: PPARg DBDmut IVT, anti-PPARg (DBD mutation: PPARg1 K132A/R137A, NR concentration 270 nM)
Summary of the method: as §1

[15] = tested on: PPARg homodimer (NR concentration 180 nM)
Summary of the method: as §1

[16] = tested on: PXR:RXRa (NR concentration 270 nM, RXRa partner concentration 90 nM)
Summary of the method: as §1

[17] = tested on: PXR homodimer (NR concentration 270 nM)
Summary of the method: as §1

[18] = tested on: RARa:RXR (NR concentration 270 nM, RXRa partner concentration 90 nM)
Summary of the method: as §1

[19] = tested on: RARa homodimer (NR concentration 270 nM)
Summary of the method: as §1

[20] = tested on: RARb:RXRa (NR concentration 270 nM, RXRa partner concentration 90 nM)
Summary of the method: as §1

| Sequence | PBM binding z-score [1] | PBM binding z-score [2] | PBM binding z-score [3] | PBM binding z-score [4] | PBM binding z-score [5] | PBM binding z-score [6] | PBM binding z-score [7] | PBM binding z-score [8] | PBM binding z-score [9] | PBM binding z-score [10] | PBM binding z-score [11] | PBM binding z-score [12] | PBM binding z-score [13] | PBM binding z-score [14] | PBM binding z-score [15] | PBM binding z-score [16] | PBM binding z-score [17] | PBM binding z-score [18] | PBM binding z-score [19] | PBM binding z-score [20] |
| --- | --- | --- | --- | --- | --- | --- | --- | --- | --- | --- | --- | --- | --- | --- | --- | --- | --- | --- | --- | --- |
| TGAATGAGGTTAAAGAACAGGGAACGTGGCGTCG | 2.39 | 1.98 | -0.259 | 1.32 | 0.39 | 3.38 | 2.53 | 3.32 | 1.51 | 3.04 | 1.89 | 2.33 | 0.69 | 0.463 | 0.725 | 1.13 | 0.0217 | 1.52 | 0.262 | 1.95 |
| TTGCCAAGGTGAAGGTCGTTGATCCCTCTGTAGA | 2.38 | 1.79 | -0.705 | 1.45 | -1.15 | 2.12 | 0.85 | 2.06 | 0.251 | 1.41 | 1.25 | 2.3 | -1.04 | -0.656 | 0.119 | 1.21 | -0.362 | 1.6 | -0.87 | 2.08 |
| GTACCAAGGTGAATAGGGCGTTGATGAGTAGGCG | 0.407 | 0.248 | -0.214 | -0.0331 | -0.614 | 1.22 | 1.02 | 0.756 | -0.0867 | 0.088 | 1.79 | 2.39 | 0.11 | -0.0449 | 0.629 | -0.0283 | 0.127 | 0.434 | 0.194 | 1.5 |
| CGTCAAAGTTCAACTAAGGTAACGAAAAGCACGC | 7.29 | 6.07 | 3.55 | 3.97 | 2.13 | 5.07 | 4.84 | 5.42 | 2.21 | 4.48 | 0.421 | 2.48 | 0.738 | 0.747 | 4.18 | 5.19 | 4.69 | 4.25 | 2.25 | 5.13 |
| CATACTAGGTCAAGGTCAAAGTCGGTTTGTGCCA | 6.62 | 5.81 | 5.27 | 4.77 | 1.99 | 5.6 | 8.52 | 7.01 | 5.63 | 6.93 | 7.56 | 7.98 | 3.58 | 0.96 | 5.3 | 5.33 | 2.51 | 5.37 | 2.9 | 4.96 |
| AGTGAAAGTTCATCTAGGTAACGTAAGATATGCT | 5.95 | 5.92 | 5.06 | 3.56 | 1.86 | 4.52 | 5.39 | 5.5 | 2.65 | 4.84 | 0.529 | 3.41 | 1.8 | 1.64 | 2.58 | 4.68 | 6.78 | 3.24 | 1.4 | 4.63 |
| ATCTCTAGGTAACCAAGGTCAGTGAATGCCGAAC | 1.59 | 2.3 | 1.46 | 1.91 | 0.895 | 2.72 | 1.79 | 1.92 | 0.476 | 1.39 | 4.04 | 3.81 | 1.28 | 1.3 | 1.93 | 2.47 | 1.21 | 2.26 | 2.02 | 2.7 |
| GCGACTGGGGCATCAGCAGGTTAGCATAACTTAA | -0.723 | -0.775 | -0.738 | 0.063 | -1.51 | 0.705 | 0.575 | 0.572 | -0.512 | 0.0276 | 3.62 | 2.57 | -1.06 | -1.09 | -0.262 | -0.392 | -0.845 | -0.492 | -0.942 | 0.511 |
| TCATATAGCTAAACAGGTGAAAGTCCGTAAGTTA | -0.237 | -0.00497 | -0.0906 | 0.338 | -0.588 | 1.08 | 0.667 | 1.92 | 2.64 | 2.23 | 1.46 | 0.758 | -0.631 | 0.119 | 0.0802 | 0.228 | -0.231 | 0.404 | 0.0178 | 0.215 |
| CGAACTCGGTCATCCAGGACAGTGAATACATTGA | 1.39 | 0.744 | 0.283 | 0.275 | -0.494 | 0.964 | 1.14 | 0.895 | 0.134 | 0.455 | 3.58 | 2.52 | 0.285 | 0.0941 | 0.363 | 0.205 | -0.0652 | 0.856 | 0.205 | 2.31 |
| TCTGCTAGGTCAACGAGGGTCAGCTAATCTGCTA | 4.68 | 4.83 | 0.398 | 3.04 | 0.26 | 4.27 | 3.36 | 3.79 | 2.12 | 3.02 | 4.34 | 4.28 | -0.294 | -0.307 | 2.15 | 4.96 | -0.4 | 4.03 | -0.252 | 4.65 |
| ATCGAAGGGTCGACGAGGTGAGTATACACCGTTT | 1.51 | 0.812 | -0.587 | 0.951 | -0.33 | 2.44 | 1.3 | 0.831 | 0.448 | 0.6 | -0.299 | 0.882 | -0.145 | 0.665 | 0.411 | 1.11 | -0.598 | 2.02 | -0.471 | 2.3 |
| CGAACTAGGACATTGACAGGACAGTGAATAGTAA | -0.0957 | -0.0769 | 0.0961 | -0.38 | -0.79 | 0.451 | 0.933 | 0.247 | 0.384 | 0.344 | 4.34 | 3.36 | 1.39 | 0.241 | 0.296 | -0.136 | 0.135 | -0.244 | -0.0168 | 0.136 |
| CGAACTAGGTCATCTAGGACAGTGAATACATTGA | 4.09 | 2.49 | 0.484 | 2.12 | -0.144 | 4.72 | 7.33 | 6.44 | 3.66 | 5.7 | 8.06 | 8.21 | 3.51 | 1.83 | 2.99 | 1.73 | 0.602 | 2.23 | 0.753 | 3.92 |
| CCGACTGGGACATAAGGTTACCATAAGCCAGCCC | 0.338 | 2.04 | 0.14 | 0.621 | -0.915 | 1.21 | 1.61 | 2.59 | 0.545 | 1.96 | 1.57 | 0.909 | -1.05 | -1.68 | 0.314 | 0.0588 | -0.0723 | 0.922 | -0.0116 | 1.05 |

Source: the supplement of paper PMC6555819
